# Measurements: PubChem BioAssay (NCI)
# This is part of a sample that, as a whole, favours compounds with a hit. Of some 83,000 tested, about 20% had one in any assay.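 Single-dose data. Exposure time 48 hours. Values below 10 considered active.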 Values without a mark were called inactive. Active and inactive are the calls of the source.
# Test system: KM12 colon
# Assay: NCI-60 one-dose screen, 48 h (100 = growth as untreated, 0 = no growth, -100 = all killed)
# Settings: 10 µM unless noted
row,SMILES,growth
1,COC(=O)[C@@H](NC(=O)[C@@H](OC)[C@@H]1Cc2cc3cc(OC4CC(OC5CC(O)C(O)C(C)O5)C(O)C(C)O4)c(C)c(O)c3c(O)c2C(=O)[C@H]1OC1CC(OC2CC(OC3CC(C)(O)C(O)C(C)O3)C(O)C(C)O2)C(O)C(C)O1)C(C)C (stereo not given in full),4.63% (active)
2,Nc1c2c(c(O)c3c1=C(CO)C=N3)=NCCS2=O (stereo not given),-27.7% (active)
3,C=CC[n+]1c(/C=C2\Sc3ccccc3N2C)sc(-c2ccccc2)c1-c1ccccc1,14%
4,CC1(C=O)NC(=O)NC1=O (stereo not given),108%
5,COc1cc2c3c(c1)nc(C)n3CCC2,108%
6,COc1cc2c(Oc3ccc4[nH]c(C)cc4c3F)ncnc2cc1OCCCN1CCCC1,96.7%
7,CCc1nc2cc(/C=C/C(=O)NO)c(F)cc2c(=O)n1CCc1ccccc1,15.5%
8,CCc1cc2c(c3ccc(C(=O)CBr)cc13)CCCC2,103%
9,COc1cc(F)c(F)c(Nc2ccc(I)cc2F)c1NS(=O)(=O)C1(C[C@H](O)CO)CC1,24.2%
10,C=CC(=O)Nc1cc2c(Nc3ccc(F)c(Cl)c3)ncnc2cc1C#CC(C)(C)N1CCN(C)CC1,-90.2% (active)
11,CN1CC[C@H](c2c(O)cc(O)c3c(=O)cc(-c4ccccc4Cl)oc23)[C@H](O)C1,3.91% (active)
12,COc1cc2ncnc(Nc3ccc(F)c(Cl)c3)c2cc1NC(=O)/C=C/CN1CCCCC1,-83.8% (active)
13,O=C(c1ccccc1)C(c1ccccc1)N1CCOCC1 (stereo not given),99.1%
14,COc1ccc(CCCc2c3[n+](cc4c(OC)c(OC)ccc24)CCc2cc4c(cc2-3)OCO4)cc1,30.8%
15,CCn1c(-c2nonc2N)nc2c(C#CC(C)(C)O)ncc(OC[C@H]3CCCNC3)c21,35.9%
16,COc1ccc(C2CC(=O)c3c(O)c(OC)c(OC)c(OC)c3O2)cc1O (stereo not given),12.5%
17,NC1(c2ccc(-c3nc4ccn5c(=O)[nH]nc5c4cc3-c3ccccc3)cc2)CCC1,26.9%
18,CCc1nc(C(N)=O)c(Nc2ccc(N3CCC(N4CCN(C)CC4)CC3)c(OC)c2)nc1NC1CCOCC1,13.8%

row,SMILES,growth
1,CC(C)(C)c1ccc(Cn2cc(CSc3nc4ccccc4s3)nn2)cc1,101%
2,COCC(=O)NC/C=C/c1ccc2ncnc(Nc3ccc(Oc4ccc(C)nc4)c(C)c3)c2c1,28.8%
3,COc1ccc(-n2c(=O)c3ccccc3n(Cc3ccc(C(=O)NO)cc3)c2=O)cc1,-32.9% (active)
4,CC(=O)C(C(C)=O)C(c1ccccc1)C(C(C)=O)C(C)=O,110%
5,Cc1cc2c(F)c(Oc3ncnn4cc(OC[C@@H](C)OC(=O)[C@H](C)N)c(C)c34)ccc2[nH]1,35.1%
6,O=C(Cn1cncn1)Nc1ccc(-c2nc3ccccc3s2)cc1,98.2%
7,COc1ccc(-c2cc3c(C)nc(N)nc3n(C3CCC(OCCO)CC3)c2=O)cn1 (stereo not given),5.53% (active)
8,COc1cc(OC)c(/C=C/S(=O)(=O)Cc2ccc(OC)c(NCC(=O)O)c2)c(OC)c1,5.06% (active)
9,C=CC(=O)N(C)[C@H]1C[C@H]2OC(C)(C1OC)n1c3ccccc3c3c4c(c5c6ccccc6n2c5c31)C(=O)NC4 (stereo not given in full),9.67% (active)
10,O=C1C=CC2(NN=C(c3ccccc3)N2c2cccc(Cl)c2)c2cccc(O)c21 (stereo not given),64.9%
11,COC(=O)[C@@H](OC)[C@@H]1Cc2cc3cc(OC4CC(OC5CC(O)C(O)C(C)O5)C(O)C(C)O4)c(C)c(O)c3c(O)c2C(=O)[C@H]1OC1CC(OC2CC(OC3CC(C)(O)C(O)C(C)O3)C(O)C(C)O2)C(O)C(C)O1 (stereo not given in full),1.5% (active)
12,O=C(O)c1ccc(Nc2ncc3c(n2)-c2ccc(Cl)cc2C(c2c(F)cccc2F)=NC3)cc1,28.3%
13,CC(C)Nc1cc(-c2c[nH]c(C(=O)N[C@H](CO)c3cccc(Cl)c3)c2)c(Cl)cn1,18.7%
14,CCN(CC)CCNC(=O)c1c(C)[nH]c(/C=C2\C(=O)Nc3ccc(F)cc32)c1C,4.04% (active)
15,COc1cccc2cc(-c3nc(C4CCC(C(=O)O)CC4)n4ncnc(N)c34)[nH]c12 (stereo not given),18.4%
16,O=C(c1ccc(/C=C/c2n[nH]c3ccccc23)cc1)N1CCNCC1,8.09% (active)
17,COc1cc(-c2nc(C(=O)NCC(=O)O)nn2-c2ccc(Cl)cc2)cc(OC)c1OC,96.3%
